# Laboratory results: article PMC7862700, “An all-to-all approach to the identification of sequence-specific readers for epigenetic DNA modifications on cytosine”
# Columns and labels:
# Assay in all cases: DAPPL (digital affinity profiling via proximity ligation, sequencing); 10 mM Tris-HCl pH 7.5, 50 mM NaCl, 1 mM DTT, 4% glycerol, room temperature, 30 min; GST-TFs on glutathione beads, 16-mer random dsDNA library, 0.1% formaldehyde crosslink after washing; high values mean tight binding
# FLI1 = molecular target: T1, FLI1 (Homo sapiens, UniProt Q01543 1-452); conditions: protein: recombinant; tags: N-terminal GST; dsDNA, one strand shown
# T1 sequence: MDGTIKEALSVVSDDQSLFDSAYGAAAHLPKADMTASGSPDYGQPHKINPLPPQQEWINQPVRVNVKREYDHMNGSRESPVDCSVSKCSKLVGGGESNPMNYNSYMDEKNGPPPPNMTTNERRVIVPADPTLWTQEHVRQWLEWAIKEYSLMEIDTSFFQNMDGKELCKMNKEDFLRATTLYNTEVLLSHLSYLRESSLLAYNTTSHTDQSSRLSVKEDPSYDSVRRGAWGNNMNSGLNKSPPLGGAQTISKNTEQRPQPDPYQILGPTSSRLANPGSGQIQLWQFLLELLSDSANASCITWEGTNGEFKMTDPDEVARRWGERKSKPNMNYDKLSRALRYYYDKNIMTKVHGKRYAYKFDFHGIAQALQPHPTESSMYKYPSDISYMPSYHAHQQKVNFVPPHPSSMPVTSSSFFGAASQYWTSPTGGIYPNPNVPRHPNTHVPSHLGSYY
# In short: (§1)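 The binding signal reported is, for every hexamer, its read frequency for a factor over its read frequency for the tag-only sample. Reads came from pools of yeast-expressed, GST-fused human transcription factors on glutathione beads, barcoded with DNA and mixed with that sample, which were incubated with 200 nmole of a random double-stranded 16-mer DNA library in Tris/NaCl/DTT/glycerol buffer at room temperature for 30 min. After washing, the pools were crosslinked with 0.1% formaldehyde, proximity-ligated with BsaI/T4 ligase for 1 h at 37 °C, PCR-amplified and sequenced on an Illumina NextSeq500.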
# ELK1 = molecular target: T2, ELK1 (Homo sapiens, UniProt P19419 1-428); conditions: protein: recombinant; tags: N-terminal GST; dsDNA, one strand shown
# T2 sequence: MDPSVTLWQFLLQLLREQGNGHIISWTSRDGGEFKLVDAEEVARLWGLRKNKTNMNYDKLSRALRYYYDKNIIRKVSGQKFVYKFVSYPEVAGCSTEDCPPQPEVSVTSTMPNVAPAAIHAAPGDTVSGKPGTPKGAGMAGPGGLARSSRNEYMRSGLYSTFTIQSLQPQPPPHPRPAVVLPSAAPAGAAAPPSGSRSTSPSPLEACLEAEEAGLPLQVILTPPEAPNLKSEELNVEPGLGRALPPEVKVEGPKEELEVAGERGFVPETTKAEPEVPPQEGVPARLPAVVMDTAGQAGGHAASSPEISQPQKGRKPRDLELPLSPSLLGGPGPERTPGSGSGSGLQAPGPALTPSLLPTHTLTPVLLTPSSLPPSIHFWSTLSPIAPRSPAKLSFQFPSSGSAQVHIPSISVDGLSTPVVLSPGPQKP
# In short: as §1
# GABPA = molecular target: T3, GABPA (Homo sapiens, UniProt Q06546 1-454); conditions: protein: recombinant; tags: N-terminal GST; dsDNA, one strand shown
# T3 sequence: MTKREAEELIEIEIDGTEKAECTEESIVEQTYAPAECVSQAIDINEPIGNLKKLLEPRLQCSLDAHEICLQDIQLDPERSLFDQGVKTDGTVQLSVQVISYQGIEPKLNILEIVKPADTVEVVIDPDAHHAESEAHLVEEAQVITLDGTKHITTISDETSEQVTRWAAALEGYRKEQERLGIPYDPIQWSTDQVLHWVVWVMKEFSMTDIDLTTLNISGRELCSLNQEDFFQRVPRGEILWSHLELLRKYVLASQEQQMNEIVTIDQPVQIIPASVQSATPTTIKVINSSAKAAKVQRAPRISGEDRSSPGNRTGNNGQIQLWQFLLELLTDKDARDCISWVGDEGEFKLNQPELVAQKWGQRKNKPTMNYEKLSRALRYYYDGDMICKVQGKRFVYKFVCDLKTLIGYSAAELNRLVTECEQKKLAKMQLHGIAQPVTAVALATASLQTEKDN
# In short: as §1
# ERG = molecular target: T4, ERG (Homo sapiens, UniProt P11308 1-479); conditions: protein: recombinant; tags: N-terminal GST; dsDNA, one strand shown
# T4 sequence: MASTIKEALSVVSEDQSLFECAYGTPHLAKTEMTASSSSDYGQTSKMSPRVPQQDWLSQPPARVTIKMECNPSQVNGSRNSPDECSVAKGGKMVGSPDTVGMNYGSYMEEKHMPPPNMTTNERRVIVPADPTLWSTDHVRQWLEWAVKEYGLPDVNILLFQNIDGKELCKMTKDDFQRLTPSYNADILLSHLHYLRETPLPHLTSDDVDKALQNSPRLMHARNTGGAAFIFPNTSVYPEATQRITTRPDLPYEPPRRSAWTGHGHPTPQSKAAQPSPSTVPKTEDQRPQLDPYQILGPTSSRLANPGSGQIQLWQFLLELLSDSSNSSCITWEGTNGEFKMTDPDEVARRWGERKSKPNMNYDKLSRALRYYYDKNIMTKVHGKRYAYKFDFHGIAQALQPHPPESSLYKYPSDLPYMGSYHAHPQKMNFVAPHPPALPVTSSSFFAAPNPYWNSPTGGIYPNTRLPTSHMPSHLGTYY
# In short: as §1
# ELF1 = ELF1 (Homo sapiens, UniProt P32519 1-619); conditions: protein: recombinant; tags: N-terminal GST; dsDNA, one strand shown
# Sequence of ELF1 (P32519 whole entry): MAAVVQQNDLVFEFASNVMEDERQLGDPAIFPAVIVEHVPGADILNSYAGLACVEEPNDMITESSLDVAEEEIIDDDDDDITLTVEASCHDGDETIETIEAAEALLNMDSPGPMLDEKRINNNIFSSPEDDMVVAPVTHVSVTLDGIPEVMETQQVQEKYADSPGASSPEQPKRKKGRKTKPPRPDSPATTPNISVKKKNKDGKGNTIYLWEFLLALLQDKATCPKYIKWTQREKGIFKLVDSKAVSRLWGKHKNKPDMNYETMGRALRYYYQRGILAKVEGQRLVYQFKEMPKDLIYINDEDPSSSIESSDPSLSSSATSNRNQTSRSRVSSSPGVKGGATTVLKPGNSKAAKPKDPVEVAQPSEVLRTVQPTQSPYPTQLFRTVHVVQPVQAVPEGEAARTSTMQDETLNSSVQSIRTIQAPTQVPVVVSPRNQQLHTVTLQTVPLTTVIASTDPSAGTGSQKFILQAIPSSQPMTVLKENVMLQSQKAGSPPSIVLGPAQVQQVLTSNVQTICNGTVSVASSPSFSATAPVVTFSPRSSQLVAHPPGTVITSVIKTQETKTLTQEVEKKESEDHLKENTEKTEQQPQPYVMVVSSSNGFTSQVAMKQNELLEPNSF
# In short: as §1
# EHF = molecular target: T5, EHF (Homo sapiens, UniProt Q9NZC4 1-300); conditions: protein: recombinant; tags: N-terminal GST; dsDNA, one strand shown
# T5 sequence: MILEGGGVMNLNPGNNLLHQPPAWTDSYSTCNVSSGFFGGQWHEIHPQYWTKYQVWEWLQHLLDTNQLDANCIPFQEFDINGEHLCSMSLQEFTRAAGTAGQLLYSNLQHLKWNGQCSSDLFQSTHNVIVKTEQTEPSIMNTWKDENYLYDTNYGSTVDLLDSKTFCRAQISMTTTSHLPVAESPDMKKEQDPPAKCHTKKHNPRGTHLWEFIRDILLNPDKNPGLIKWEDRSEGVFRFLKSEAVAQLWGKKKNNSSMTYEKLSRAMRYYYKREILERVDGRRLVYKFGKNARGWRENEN
# In short: as §1
# SPI1 = SPI1 (Homo sapiens, UniProt P17947 1-270); conditions: protein: recombinant; tags: N-terminal GST; dsDNA, one strand shown
# In short: as §1
# SPIB = SPIB (Homo sapiens, UniProt Q01892 1-262); conditions: protein: recombinant; tags: N-terminal GST; dsDNA, one strand shown
# Sequence of SPIB (Q01892 whole entry): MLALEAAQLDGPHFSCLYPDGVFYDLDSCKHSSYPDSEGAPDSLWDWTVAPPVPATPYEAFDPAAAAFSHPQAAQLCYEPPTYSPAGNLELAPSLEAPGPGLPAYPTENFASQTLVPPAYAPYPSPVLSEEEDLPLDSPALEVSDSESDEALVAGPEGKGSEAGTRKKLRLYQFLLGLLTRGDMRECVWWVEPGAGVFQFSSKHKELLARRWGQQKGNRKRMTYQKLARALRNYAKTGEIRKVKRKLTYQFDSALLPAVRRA
# In short: as §1
# ELK3 = molecular target: T6, ELK3 (Homo sapiens, UniProt P41970 1-407); conditions: protein: recombinant; tags: N-terminal GST; dsDNA, one strand shown
# T6 sequence: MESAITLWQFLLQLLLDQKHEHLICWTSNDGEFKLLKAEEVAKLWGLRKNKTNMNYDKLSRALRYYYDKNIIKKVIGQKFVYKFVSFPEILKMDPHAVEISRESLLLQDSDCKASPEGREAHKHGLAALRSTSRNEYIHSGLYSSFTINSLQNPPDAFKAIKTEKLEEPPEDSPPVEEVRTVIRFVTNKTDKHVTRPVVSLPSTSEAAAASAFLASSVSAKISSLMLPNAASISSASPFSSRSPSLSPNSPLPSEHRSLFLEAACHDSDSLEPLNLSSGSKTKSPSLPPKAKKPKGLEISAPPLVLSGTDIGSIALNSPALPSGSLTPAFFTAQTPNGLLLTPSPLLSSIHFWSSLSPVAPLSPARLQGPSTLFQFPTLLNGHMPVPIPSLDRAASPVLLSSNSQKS
# In short: as §1
# FEV = molecular target: T7, FEV (Homo sapiens, UniProt Q99581 1-238); conditions: protein: recombinant; tags: N-terminal GST; dsDNA, one strand shown
# T7 sequence: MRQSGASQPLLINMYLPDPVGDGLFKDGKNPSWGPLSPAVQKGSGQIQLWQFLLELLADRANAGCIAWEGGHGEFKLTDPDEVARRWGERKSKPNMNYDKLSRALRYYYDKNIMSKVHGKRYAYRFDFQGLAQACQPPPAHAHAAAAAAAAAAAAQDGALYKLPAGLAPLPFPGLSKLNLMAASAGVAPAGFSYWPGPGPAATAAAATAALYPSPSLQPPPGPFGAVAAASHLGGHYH
# In short: as §1
# ETV5 = ETV5 (Homo sapiens, UniProt P41161 1-510); conditions: protein: recombinant; tags: N-terminal GST; dsDNA, one strand shown
# Sequence of ETV5 (P41161 whole entry): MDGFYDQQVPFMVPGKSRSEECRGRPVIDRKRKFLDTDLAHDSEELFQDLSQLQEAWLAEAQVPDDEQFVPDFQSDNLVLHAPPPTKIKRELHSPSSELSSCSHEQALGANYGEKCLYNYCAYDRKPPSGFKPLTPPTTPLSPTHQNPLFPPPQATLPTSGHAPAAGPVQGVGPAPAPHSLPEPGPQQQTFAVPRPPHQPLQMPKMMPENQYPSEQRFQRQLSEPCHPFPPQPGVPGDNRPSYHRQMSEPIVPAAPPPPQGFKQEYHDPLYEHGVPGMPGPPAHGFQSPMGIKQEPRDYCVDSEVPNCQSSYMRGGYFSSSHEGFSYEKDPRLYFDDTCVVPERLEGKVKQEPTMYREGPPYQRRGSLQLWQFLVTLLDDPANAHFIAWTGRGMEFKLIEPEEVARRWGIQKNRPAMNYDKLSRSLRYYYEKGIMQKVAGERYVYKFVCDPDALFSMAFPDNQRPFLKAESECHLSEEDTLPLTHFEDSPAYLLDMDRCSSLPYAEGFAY
# In short: as §1
# HSF1 = HSF1 (Homo sapiens, UniProt Q00613 1-529); conditions: protein: recombinant; tags: N-terminal GST; chain copies: 3; dsDNA, one strand shown
# Sequence of HSF1 (Q00613 whole entry): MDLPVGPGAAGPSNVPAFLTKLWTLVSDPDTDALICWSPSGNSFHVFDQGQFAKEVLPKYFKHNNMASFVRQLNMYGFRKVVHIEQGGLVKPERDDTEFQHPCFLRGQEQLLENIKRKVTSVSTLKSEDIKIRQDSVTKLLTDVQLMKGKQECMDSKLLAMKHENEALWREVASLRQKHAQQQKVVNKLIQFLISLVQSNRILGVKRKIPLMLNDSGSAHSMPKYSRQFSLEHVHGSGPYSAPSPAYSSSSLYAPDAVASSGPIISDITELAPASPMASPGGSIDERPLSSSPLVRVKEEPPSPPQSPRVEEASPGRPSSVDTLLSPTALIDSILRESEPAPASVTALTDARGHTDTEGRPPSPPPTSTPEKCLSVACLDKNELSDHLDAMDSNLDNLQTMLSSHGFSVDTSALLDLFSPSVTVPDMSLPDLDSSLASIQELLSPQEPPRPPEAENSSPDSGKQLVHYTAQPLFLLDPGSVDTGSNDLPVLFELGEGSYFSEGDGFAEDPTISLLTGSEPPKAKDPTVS
# In short: as §1
# SPIC = molecular target: T8, SPIC (Homo sapiens, UniProt Q8N5J4 1-248); conditions: protein: recombinant; tags: N-terminal GST; dsDNA, one strand shown
# T8 sequence: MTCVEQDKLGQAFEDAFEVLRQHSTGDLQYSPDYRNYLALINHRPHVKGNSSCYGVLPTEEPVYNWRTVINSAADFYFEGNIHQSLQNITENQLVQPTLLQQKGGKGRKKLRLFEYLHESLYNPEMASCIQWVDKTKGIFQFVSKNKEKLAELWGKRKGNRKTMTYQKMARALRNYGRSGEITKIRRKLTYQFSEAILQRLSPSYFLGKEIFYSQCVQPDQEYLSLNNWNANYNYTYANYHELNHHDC
# In short: as §1
# ELF4 = ELF4 (Homo sapiens, UniProt Q99607 1-663); conditions: protein: recombinant; tags: N-terminal GST; dsDNA, one strand shown
# Sequence of ELF4 (Q99607 whole entry): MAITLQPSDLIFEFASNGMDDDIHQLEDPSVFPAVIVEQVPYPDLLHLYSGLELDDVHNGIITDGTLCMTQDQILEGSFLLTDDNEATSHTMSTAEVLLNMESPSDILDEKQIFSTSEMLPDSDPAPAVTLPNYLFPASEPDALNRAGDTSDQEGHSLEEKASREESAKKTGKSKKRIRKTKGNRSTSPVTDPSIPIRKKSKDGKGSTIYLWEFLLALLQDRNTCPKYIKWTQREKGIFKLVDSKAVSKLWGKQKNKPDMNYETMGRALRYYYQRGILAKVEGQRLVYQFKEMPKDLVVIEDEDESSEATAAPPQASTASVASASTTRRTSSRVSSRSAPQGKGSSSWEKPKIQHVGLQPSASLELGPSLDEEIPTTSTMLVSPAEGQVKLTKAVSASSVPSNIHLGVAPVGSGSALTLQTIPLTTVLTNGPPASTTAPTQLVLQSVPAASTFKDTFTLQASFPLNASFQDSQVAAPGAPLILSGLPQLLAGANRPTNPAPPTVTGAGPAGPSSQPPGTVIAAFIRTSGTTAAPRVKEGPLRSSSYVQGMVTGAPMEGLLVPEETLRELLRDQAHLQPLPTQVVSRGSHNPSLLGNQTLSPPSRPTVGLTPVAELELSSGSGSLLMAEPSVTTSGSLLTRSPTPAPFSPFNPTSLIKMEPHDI
# In short: as §1
# ELK4 = molecular target: T9, ELK4 (Homo sapiens, UniProt P28324-2 1-405); conditions: protein: recombinant; tags: N-terminal GST; dsDNA, one strand shown
# T9 sequence: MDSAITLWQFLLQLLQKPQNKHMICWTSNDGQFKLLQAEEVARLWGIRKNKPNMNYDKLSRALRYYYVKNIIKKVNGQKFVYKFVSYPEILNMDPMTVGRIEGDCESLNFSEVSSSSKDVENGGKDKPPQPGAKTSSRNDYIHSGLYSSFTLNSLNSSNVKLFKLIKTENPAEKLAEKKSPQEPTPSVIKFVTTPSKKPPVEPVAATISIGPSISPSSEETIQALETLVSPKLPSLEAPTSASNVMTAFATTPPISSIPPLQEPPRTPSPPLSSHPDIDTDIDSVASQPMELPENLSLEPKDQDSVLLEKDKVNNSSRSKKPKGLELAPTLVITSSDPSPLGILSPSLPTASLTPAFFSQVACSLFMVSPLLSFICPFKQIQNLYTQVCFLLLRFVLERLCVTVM
# In short: as §1
# ETV2 = molecular target: T10, ETV2 (Homo sapiens, UniProt O00321 1-342); conditions: protein: recombinant; tags: N-terminal GST; dsDNA, one strand shown
# T10 sequence: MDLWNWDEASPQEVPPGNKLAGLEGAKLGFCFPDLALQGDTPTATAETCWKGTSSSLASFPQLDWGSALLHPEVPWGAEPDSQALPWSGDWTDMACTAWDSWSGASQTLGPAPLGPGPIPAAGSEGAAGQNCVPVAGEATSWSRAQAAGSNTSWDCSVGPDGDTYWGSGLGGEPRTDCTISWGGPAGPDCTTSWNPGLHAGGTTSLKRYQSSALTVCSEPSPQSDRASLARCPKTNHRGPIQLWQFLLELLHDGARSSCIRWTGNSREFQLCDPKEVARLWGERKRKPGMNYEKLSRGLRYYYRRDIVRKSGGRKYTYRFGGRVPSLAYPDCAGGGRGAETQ
# In short: as §1
# ELF3 = molecular target: T11, ELF3 (Homo sapiens, UniProt P78545 1-371); conditions: protein: recombinant; tags: N-terminal GST; dsDNA, one strand shown
# T11 sequence: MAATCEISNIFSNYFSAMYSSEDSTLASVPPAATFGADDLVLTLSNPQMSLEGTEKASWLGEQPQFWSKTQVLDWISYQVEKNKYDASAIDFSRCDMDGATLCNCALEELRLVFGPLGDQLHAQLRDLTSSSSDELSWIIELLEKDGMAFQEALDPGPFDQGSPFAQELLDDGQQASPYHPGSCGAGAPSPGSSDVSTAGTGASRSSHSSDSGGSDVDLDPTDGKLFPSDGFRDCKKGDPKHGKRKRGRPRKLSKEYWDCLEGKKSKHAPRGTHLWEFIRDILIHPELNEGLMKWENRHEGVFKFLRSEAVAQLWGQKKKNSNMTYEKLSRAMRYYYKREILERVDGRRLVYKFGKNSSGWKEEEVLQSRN
# In short: as §1
# ETV1 = ETV1 (Homo sapiens, UniProt P50549 1-477); conditions: protein: recombinant; tags: N-terminal GST; dsDNA, one strand shown
# Sequence of ETV1 (P50549 whole entry): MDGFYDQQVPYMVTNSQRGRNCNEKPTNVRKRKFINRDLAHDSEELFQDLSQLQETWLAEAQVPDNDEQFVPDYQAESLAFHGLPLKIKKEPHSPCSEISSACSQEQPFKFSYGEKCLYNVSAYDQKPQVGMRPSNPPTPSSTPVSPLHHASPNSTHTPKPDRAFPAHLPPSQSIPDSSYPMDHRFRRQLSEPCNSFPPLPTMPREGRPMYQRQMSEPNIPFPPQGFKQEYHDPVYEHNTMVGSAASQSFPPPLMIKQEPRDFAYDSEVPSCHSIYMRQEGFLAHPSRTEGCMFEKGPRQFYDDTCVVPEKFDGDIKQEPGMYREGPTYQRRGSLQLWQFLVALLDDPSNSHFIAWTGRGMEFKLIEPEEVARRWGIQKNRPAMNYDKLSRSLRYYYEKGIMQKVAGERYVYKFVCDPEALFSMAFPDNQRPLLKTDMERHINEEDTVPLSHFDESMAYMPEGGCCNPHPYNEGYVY
# In short: as §1
sequence,measurement,setting,value
ATGGTC,binding signal,FLI1,"1.66 fold enrichment (6-mer frequency, TF over GST control)"
same,binding signal,ELK1,"1.45 fold enrichment (6-mer frequency, TF over GST control)"
same,binding signal,GABPA,"1.65 fold enrichment (6-mer frequency, TF over GST control)"
same,binding signal,ERG,"1.69 fold enrichment (6-mer frequency, TF over GST control)"
same,binding signal,ELF1,"1.55 fold enrichment (6-mer frequency, TF over GST control)"
same,binding signal,EHF,"1.47 fold enrichment (6-mer frequency, TF over GST control)"
same,binding signal,SPI1,"1.64 fold enrichment (6-mer frequency, TF over GST control)"
same,binding signal,SPIB,"1.66 fold enrichment (6-mer frequency, TF over GST control)"
same,binding signal,ELK3,"1.52 fold enrichment (6-mer frequency, TF over GST control)"
same,binding signal,FEV,"1.36 fold enrichment (6-mer frequency, TF over GST control)"
same,binding signal,ETV5,"1.57 fold enrichment (6-mer frequency, TF over GST control)"
same,binding signal,HSF1,"1.01 fold enrichment (6-mer frequency, TF over GST control)"
same,binding signal,SPIC,"1.63 fold enrichment (6-mer frequency, TF over GST control)"
same,binding signal,ELF4,"1.59 fold enrichment (6-mer frequency, TF over GST control)"
same,binding signal,ELK4,"1.38 fold enrichment (6-mer frequency, TF over GST control)"
same,binding signal,ETV2,"1.47 fold enrichment (6-mer frequency, TF over GST control)"
same,binding signal,ELF3,"1.48 fold enrichment (6-mer frequency, TF over GST control)"
same,binding signal,ETV1,"1.41 fold enrichment (6-mer frequency, TF over GST control)"
